Compounds without any hit were thinned out: in the full panel of roughly 83,000, 20% have a hit.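 Cell lines were cultured in 96-well plates, exposed to a single compound concentration, and assessed for percent growth 48 hours later.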 Unmarked numbers belong to inactive results. Activity calls are given as the source filed them. How the source made its calls: active means growth percent below 10; inactive means the rest.
The compounds below were run on NCI-H522 lung (assay: NCI-60 one-dose screen, 48 h (100 = growth as untreated, 0 = no growth, -100 = all killed)). Details: 10 µM unless noted.

Question: Which growth does the source give for `C=CCn1c(SCC(=O)Nc2ccc(C(=O)/C=C/c3ccc(OC)cc3)cc2)nnc1-c1ccccc1` here?
Answer: 80.7%

Question: `COc1cc2ncnc(Nc3ccc(F)c(Cl)c3)c2cc1OCC(=O)N1CCN(c2ccc(F)cc2)CC1` was tested. Which growth did it give?
Answer: 72.2%

Question: How did the growth turn out when `Cc1ccc2nc(Cl)c(Cn3nnnc3SCc3ccccc3)cc2c1` was run?
Answer: 77.5%

Question: Which growth does the source give for `CN1CCN(CCOc2ccc(-c3cnc4c(-c5ccc(C(F)(F)F)cc5)cnn4c3)cc2)CC1` here?
Answer: 44.4%

Question: With `C/C(C=O)=C\c1ccc2c(c1)OCO2` as the compound, how does the growth read?
Answer: 99.9%

Question: Which growth does the source give for `Cc1ccc(O)c(NC(=O)c2ccc(CNc3ccnc(C(F)(F)F)c3)cc2)c1` here?
Answer: 67.6%

Question: Which growth does the source give for `O=C1/C(=C/c2ccc(C(F)(F)F)cc2)COc2ccc(O)c(O)c21` here?
Answer: -50.3% (active)

Question: Which growth does the source give for `O=C(N/N=C/c1ccc(O)cc1O)c1ccc(Nc2ccnc(C(F)(F)F)c2)cc1` here?
Answer: 44.2%

Question: With `O=c1[nH]c(-c2ccc(Cl)cc2)cn1-c1ccc(-n2cc(-c3ccc(Cl)cc3)[nH]c2=O)cc1` as the compound, how does the growth read?
Answer: 112%

Question: How did the growth turn out when `CC1O[C@@H]2C[C@@](O)([C@H]1O)n1c3ccccc3c3c4c(c5c6ccccc6n2c5c31)C(=O)NC4=O` (some centres not stated) was run?
Answer: 30.7%

Question: How did the growth turn out when `COC1=CC(c2ccc[nH]2)=N/C1=C\c1[nH]c(C)c(CC(=O)OCc2ccccc2)c1C` was run?
Answer: -33.4% (active)

Question: For `NC(=O)c1ccc(NC(=O)c2oc3ccccc3c2-c2cnn(-c3ccccc3)c2)cc1`, which growth is on record?
Answer: 21.4% [50 µM]

Question: For `CCOC(=O)N1CCN(S(=O)(=O)c2oc(-c3ccc(Cl)cc3)nc2C#N)CC1`, which growth is on record?
Answer: -6.61% (active)

Question: `Cc1nn(-c2ccccc2)c(N2CCCCC2)c1/C=N/NC(=O)Cn1c(=O)sc2ccccc21` was tested. Which growth did it give?
Answer: 64.9%

Question: Which growth does the source give for `CN(C)c1ccc(C(=NO)c2ccc(N(C)C)cc2)cc1` here?
Answer: -25.8% (active)

Question: With `Clc1ccc(-c2nc(-c3c[nH]c4ncccc34)cs2)cc1` as the compound, how does the growth read?
Answer: 71.7% [100 µM]

Question: With `COc1cccc(C(=O)OCC(O)C(=O)NC23CC4CC(CC(C4)C2)C3)c1` (configuration not stated) as the compound, how does the growth read?
Answer: 86.1%

Question: With `C=CC(=O)N1CCN(c2ccc3cccc(NC(=O)c4cnc(C)cn4)c3n2)CC1` as the compound, how does the growth read?
Answer: 10.4%

Question: `CCOC(=O)c1c(C)c2c(n1C)CSc1cc(S(=O)(=O)c3ccccc3)c(=O)[nH]c1-2` was tested. Which growth did it give?
Answer: 32% [100 µM]

Question: For `CCCCCCCCNc1cc2c3c(c1)CCCN3CCC2`, which growth is on record?
Answer: -28.4% (active)

Question: `COc1ccc(OC)c(-c2cn3nc(-c4c[nH]c5ccc(Br)cc45)sc3n2)c1` was tested. Which growth did it give?
Answer: 8.67% (active)

Question: With `CS(=O)(=O)Nc1cc(-c2ccc3ncnc(Nc4ccc5c(cnn5Cc5cccnc5)c4)c3c2)cnc1Cl` as the compound, how does the growth read?
Answer: 44.2%

Question: For `C=CCN=C(N)SCCCCCCSC(N)=NCC=C`, which growth is on record?
Answer: 64.4%

Question: How did the growth turn out when `COc1cc(C2C3=C(COC3=O)N(CCO)c3cc4c(cc32)OCCO4)cc(OC)c1OC` (configuration not stated) was run?
Answer: -10% (active)

Question: For `COc1ccc2[nH]cc(-c3nc(-c4cn(C)c5ccncc45)cs3)c2c1`, which growth is on record?
Answer: 65.4%

Question: How did the growth turn out when `COc1cccc(NC(=O)c2cccc(C3CCc4c(cc(OC)c(OC)c4OC)O3)c2)c1` (configuration not stated) was run?
Answer: 53.1%

Question: For `Cn1c(O)c(C(/C=C/c2ccccc2)=Nc2ccccc2N)c(=O)n(C)c1=O`, which growth is on record?
Answer: 90.3%

Question: With `CC1=C(C(=O)n2c3ccccc3c3ccccc32)C(c2cccc([N+](=O)[O-])c2)C(C(=O)n2c3ccccc3c3ccccc32)=C(C)N1` as the compound, how does the growth read?
Answer: 101%

Question: For `O=C(O)c1cn(C2CC2)c2cc(N3CCN(C(=O)N/N=C/c4ccccc4)CC3)c(F)cc2c1=O`, which growth is on record?
Answer: 78%

Question: For `CC1(C)CCC(S(=O)(=O)c2ccc3c(c2)/C(=N\O)c2cc(S(=O)(=O)N4CCN(c5ccc(F)cc5O)CC4)ccc2-3)CC1`, which growth is on record?
Answer: -82.6% (active)

Question: Which growth does the source give for `Cc1ccc(C)n1/C=C/n1c(C)ccc1C` here?
Answer: 83.8%

Question: With `CCOC(=O)C(=Cc1cccc(C#N)c1)C(=O)OCC` as the compound, how does the growth read?
Answer: 16.7%

Question: For `COc1cc(-c2nc(NC(C)=O)sc2-c2ccnc(NCCNS(=O)(=O)c3ccccc3)n2)ccc1Cl`, which growth is on record?
Answer: 9.14% (active)

Question: Which growth does the source give for `CCN1CCN(CC(=O)Nc2nc3ccc(NCc4ccc(Br)cc4)cc3s2)CC1` here?
Answer: 99.5%

Question: With `C/C(=N\Nc1nc(C)cs1)c1cc2ccccc2o1` as the compound, how does the growth read?
Answer: 66.3%

Question: With `COc1ccccc1-n1c(-c2cc(O)ccc2C)cn2c3c(=O)[nH]c(=O)n(C)c3nc12` as the compound, how does the growth read?
Answer: 44.5%

Question: Which growth does the source give for `COc1ccc(C2=C/C(=C\c3ccc(Cl)cc3)C(=O)N2/N=C/c2ccc(Cl)cc2)cc1` here?
Answer: 73.9%

What follows are compounds tested on A549/ATCC NSCLC in the same assay as above. Details: 10 µM unless noted.

Question: How did the growth turn out when `C=CCn1c(SCC(=O)Nc2ccc(C(=O)/C=C/c3ccc(OC)cc3)cc2)nnc1-c1ccccc1` was run?
Answer: 83%

Question: `COc1cc2ncnc(Nc3ccc(F)c(Cl)c3)c2cc1OCC(=O)N1CCN(c2ccc(F)cc2)CC1` was tested. Which growth did it give?
Answer: 79.7%

Question: With `Cc1ccc2nc(Cl)c(Cn3nnnc3SCc3ccccc3)cc2c1` as the compound, how does the growth read?
Answer: 92.5%

Question: With `CN1CCN(CCOc2ccc(-c3cnc4c(-c5ccc(C(F)(F)F)cc5)cnn4c3)cc2)CC1` as the compound, how does the growth read?
Answer: -41.1% (active)

Question: With `C/C(C=O)=C\c1ccc2c(c1)OCO2` as the compound, how does the growth read?
Answer: 105%

Question: For `Cc1ccc(O)c(NC(=O)c2ccc(CNc3ccnc(C(F)(F)F)c3)cc2)c1`, which growth is on record?
Answer: 53%

Question: How did the growth turn out when `O=C1/C(=C/c2ccc(C(F)(F)F)cc2)COc2ccc(O)c(O)c21` was run?
Answer: 54.2%

Question: `O=C(N/N=C/c1ccc(O)cc1O)c1ccc(Nc2ccnc(C(F)(F)F)c2)cc1` was tested. Which growth did it give?
Answer: 80.6%

Question: `O=c1[nH]c(-c2ccc(Cl)cc2)cn1-c1ccc(-n2cc(-c3ccc(Cl)cc3)[nH]c2=O)cc1` was tested. Which growth did it give?
Answer: 93.4%

Question: Which growth does the source give for `CC1O[C@@H]2C[C@@](O)([C@H]1O)n1c3ccccc3c3c4c(c5c6ccccc6n2c5c31)C(=O)NC4=O` (some centres not stated) here?
Answer: 32.3%

Question: Which growth does the source give for `COC1=CC(c2ccc[nH]2)=N/C1=C\c1[nH]c(C)c(CC(=O)OCc2ccccc2)c1C` here?
Answer: 5.03% (active)

Question: `NC(=O)c1ccc(NC(=O)c2oc3ccccc3c2-c2cnn(-c3ccccc3)c2)cc1` was tested. Which growth did it give?
Answer: 8.08% [50 µM] (active)

Question: Which growth does the source give for `CCOC(=O)N1CCN(S(=O)(=O)c2oc(-c3ccc(Cl)cc3)nc2C#N)CC1` here?
Answer: 96.8%

Question: How did the growth turn out when `Cc1nn(-c2ccccc2)c(N2CCCCC2)c1/C=N/NC(=O)Cn1c(=O)sc2ccccc21` was run?
Answer: 66%

Question: `CN(C)c1ccc(C(=NO)c2ccc(N(C)C)cc2)cc1` was tested. Which growth did it give?
Answer: 31.4%

Question: `Clc1ccc(-c2nc(-c3c[nH]c4ncccc34)cs2)cc1` was tested. Which growth did it give?
Answer: 55.2% [100 µM]

Question: `COc1ccc(C(c2cc(OC)c(OC)c(OC)c2)N2CCCC2)cc1` (configuration not stated) was tested. Which growth did it give?
Answer: 77.7%

Question: How did the growth turn out when `COc1cccc(C(=O)OCC(O)C(=O)NC23CC4CC(CC(C4)C2)C3)c1` (configuration not stated) was run?
Answer: 90.1%

Question: Which growth does the source give for `C=CC(=O)N1CCN(c2ccc3cccc(NC(=O)c4cnc(C)cn4)c3n2)CC1` here?
Answer: 27.3%

Question: How did the growth turn out when `CCOC(=O)c1c(C)c2c(n1C)CSc1cc(S(=O)(=O)c3ccccc3)c(=O)[nH]c1-2` was run?
Answer: 32.1% [100 µM]

Question: With `CCCCCCCCNc1cc2c3c(c1)CCCN3CCC2` as the compound, how does the growth read?
Answer: 76.4%

Question: `COc1ccc(OC)c(-c2cn3nc(-c4c[nH]c5ccc(Br)cc45)sc3n2)c1` was tested. Which growth did it give?
Answer: 14.5%

Question: `CS(=O)(=O)Nc1cc(-c2ccc3ncnc(Nc4ccc5c(cnn5Cc5cccnc5)c4)c3c2)cnc1Cl` was tested. Which growth did it give?
Answer: 83.7%

Question: How did the growth turn out when `C=CCN=C(N)SCCCCCCSC(N)=NCC=C` was run?
Answer: 86.8%

Question: With `COc1cc(C2C3=C(COC3=O)N(CCO)c3cc4c(cc32)OCCO4)cc(OC)c1OC` (configuration not stated) as the compound, how does the growth read?
Answer: 11.9%

Question: With `COc1ccc2[nH]cc(-c3nc(-c4cn(C)c5ccncc45)cs3)c2c1` as the compound, how does the growth read?
Answer: 6.03% (active)

Question: For `COc1cccc(NC(=O)c2cccc(C3CCc4c(cc(OC)c(OC)c4OC)O3)c2)c1` (configuration not stated), which growth is on record?
Answer: 70.8%

Question: `Cn1c(O)c(C(/C=C/c2ccccc2)=Nc2ccccc2N)c(=O)n(C)c1=O` was tested. Which growth did it give?
Answer: 103%

Question: For `CC1=C(C(=O)n2c3ccccc3c3ccccc32)C(c2cccc([N+](=O)[O-])c2)C(C(=O)n2c3ccccc3c3ccccc32)=C(C)N1`, which growth is on record?
Answer: 102%

Question: For `O=C(O)c1cn(C2CC2)c2cc(N3CCN(C(=O)N/N=C/c4ccccc4)CC3)c(F)cc2c1=O`, which growth is on record?
Answer: 106%

Question: How did the growth turn out when `CC1(C)CCC(S(=O)(=O)c2ccc3c(c2)/C(=N\O)c2cc(S(=O)(=O)N4CCN(c5ccc(F)cc5O)CC4)ccc2-3)CC1` was run?
Answer: -92.9% (active)

Question: Which growth does the source give for `Cc1ccc(C)n1/C=C/n1c(C)ccc1C` here?
Answer: 95.5%

Question: Which growth does the source give for `CCOC(=O)C(=Cc1cccc(C#N)c1)C(=O)OCC` here?
Answer: 75.5%

Question: `COc1cc(-c2nc(NC(C)=O)sc2-c2ccnc(NCCNS(=O)(=O)c3ccccc3)n2)ccc1Cl` was tested. Which growth did it give?
Answer: 25.6%

Question: How did the growth turn out when `CCN1CCN(CC(=O)Nc2nc3ccc(NCc4ccc(Br)cc4)cc3s2)CC1` was run?
Answer: 64.5%

Question: `C/C(=N\Nc1nc(C)cs1)c1cc2ccccc2o1` was tested. Which growth did it give?
Answer: 88%

Question: How did the growth turn out when `COc1ccccc1-n1c(-c2cc(O)ccc2C)cn2c3c(=O)[nH]c(=O)n(C)c3nc12` was run?
Answer: 66.3%

Question: Which growth does the source give for `N#C/C(=C\c1ccc(Br)cc1)c1cc2ccccc2[nH]1` here?
Answer: 101%

Question: `COc1ccc(C2=C/C(=C\c3ccc(Cl)cc3)C(=O)N2/N=C/c2ccc(Cl)cc2)cc1` was tested. Which growth did it give?
Answer: 80.7%

Question: `CC(O)c1ncc(/C=C2\SC(=S)N(Cc3ccccc3)C2=O)s1` (configuration not stated) was tested. Which growth did it give?
Answer: 105%

Source: PubChem BioAssay (NCI)
